Values joined by “and” are separate entries in the source; they are usually repeats but may differ in a detail not shown here. Equal entries are not always repeated. The panel holds about 83,000 compounds, 20% with a hit somewhere; the sample as a whole holds those more often.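 Results are percent growth after 48 hours of single-concentration exposure. 100 means growth as in untreated cells, lower positive values show inhibition; negative values down to -100 show cell death.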 The source holds several records for some structures; these can differ, active in one and inactive in another. Active and inactive are the calls of the source. The calls were made as follows: active = growth percent below 10; inactive = the rest.
tested on: MDA-MB-468 breast; experiment: NCI-60 one-dose screen, 48 h (100 = growth as untreated, 0 = no growth, -100 = all killed); conditions: 10 µM unless noted

Row | SMILES | growth
1 | Brc1cccc(-c2cc(-c3ccc4c(c3)OCCCO4)[nH]n2)c1 | 50.6% [25 µM] (inactive)
2 | OCCN1CCN(CCCN2c3ccccc3Sc3ccc(Cl)cc32)CC1 | 25.3% (inactive)
3 | Cc1ccc(Cc2cnc(NC(=O)c3cc(C)oc3C)s2)cc1 | 31.5% (inactive)
4 | O=C(Nc1ccc(Cl)c(Cl)c1)O/N=C\c1c(Cl)ccc([N+](=O)[O-])c1Cl | -65% (active)
5 | COc1ccc(C(=O)Nc2ncc(Cc3ccccc3Cl)s2)cc1 | 24.7% (inactive)
6 | N=c1c2c(=O)n3c(nc2nc2sc4ccc(Cl)cc4n12)-c1ccccc1Sc1ccccc1-3 | 24.3% (inactive)
7 | O=c1[nH]c(-c2ccccc2)nc2sc3cc(O)ccc3c12 | 93.7% (inactive)
8 | Brc1ccc(SCN(CSc2ccc(Br)cc2)Cc2ccccc2)cc1 | 98.3% (inactive)
9 | c1c(-c2cc(C3CC3)[nH]n2)n[nH]c1C1CC1 | 95.4% (inactive)
10 | CCOC(=O)c1c(NC(=O)CSc2n[nH]c3nc4ccccc4n23)sc(CC)c1C | 68.6% (inactive)
11 | C=CCn1c(SCC(=O)Nc2ccc(C(=O)/C=C/c3ccc(C)cc3)cc2)nnc1-c1c[nH]c2ccccc12 | 85.3% (inactive)
12 | CCCC(=O)NC(c1cccnc1)c1cc(C(C)=O)c2cccnc2c1O (stereo not given) | 15.8% (inactive)
13 | COc1ccc(-c2ccc(-c3ccc(C(=N)N)nc3)s2)cc1 | -69.9% (active)
14 | CCC(C)(O)c1ccc(C)cc1 (stereo not given) | 110% (inactive)
15 | CN(C)CCS(=O)(=O)Nc1cc(-c2ccc3ncc(C#N)c(Nc4ccc(F)c(Cl)c4)c3c2)cnc1Cl | -77.8% (active)
16 | N=c1c(C(=O)OCc2ccccc2)ncc(CCl)n1O | 68.6% (inactive)
17 | O=S(=O)(NCCCNc1cc(-c2cn(-c3ccccc3)nc2-c2cccc(O)c2)ccn1)c1cccc(F)c1 | 7.62% (active)
18 | CN1CCN(C(=O)c2c3c(n4ccccc24)C(=O)c2ncccc2C3=O)CC1 | 88.4% (inactive)
19 | Cc1ccc(-c2csc(N/N=C/c3cccs3)n2)cc1 | 65.1% (inactive)
20 | CCN(CC)CCN1C(=O)c2c(c(C)c3c(oc4ccc(OC)cc43)c2C)C1=O | 101% (inactive)

Row | SMILES | growth
21 | COc1cc(C2CC(c3ccc(Nc4ccnc5cc(Cl)ccc45)cc3)=NN2c2ccccc2)cc(OC)c1OC (stereo not given) | 44.6% (inactive)
22 | C#C[C@@]1(O)[C@@H](CO)O[C@@H](n2cc(Br)c3c(N)ncnc32)[C@@H]1O | -45.1% (active)
23 | C[C@H]1c2ccccc2CN1CCCOc1cc2c(cc1OCC1CC1)C1(CCCC1)C(N)=N2 | 29.2% (inactive)
24 | O=C(CSc1nnnn1-c1ccccc1)Nc1ccc(Oc2ccccc2)cc1 | 115% (inactive)
25 | CCOC(=O)C(=O)C(C(=O)OCC)c1ccccc1 (stereo not given) | 111% (inactive)
26 | N#Cc1c(-c2ccc(Cl)cc2)nc(NN=Cc2ccc[nH]2)nc1N1CCOCC1 | 78.2% (inactive)
27 | CCOc1ccc(NC(=O)Nc2cc(C(C)C)ccc2C)cc1 | 114% (inactive)
28 | CC1=C(/C=C/C(C)=C/C=C/C(C)=C/C=N/NC(=S)NC(=S)N/N=C/C=C(C)/C=C/C=C(C)/C=C/C2=C(C)CCCC2(C)C)C(C)(C)CCC1 | 10.1% (inactive) and -26.7% (active)
29 | O=C(NC1CCN(Cc2ccccc2)CC1)c1cc(-c2ccncc2)nc2ccc(Cl)cc12 | 12.8% (inactive)
30 | CN1CCN=C1c1ccc(NC(=O)c2ccc(C(=O)Nc3ccc(C4=NCCN4C)cc3)cc2)cc1 | 81.2% (inactive)
31 | CCN(CC)CCCCNc1c2ccc(Cl)cc2nc2ccc(OC)cc12 | -42.7% (active)
32 | Cn1cccc1-c1nc2c3c(ccc2[nH]1)C(=O)c1ccccc1C3=O | 10.9% (inactive)
33 | COc1cc2c(cc1-c1c(C)noc1C)ncc1nc(C3CCC(F)(F)CC3)n([C@@H](C)COC(F)F)c12 | 39.3% (inactive)
34 | Cc1ccc(C)c2c1CCC2=O | 63.4% (inactive)
35 | NC(=NCCCC1(c2ccccc2)CCCC1)Nc1ccc(Cl)cc1 | -83.1% (active)
36 | COc1ccc(NC2=NC(C)(CO)CS2)cc1 (stereo not given) | 108% (inactive)
37 | O=CNc1cc(Cl)cc(Cl)c1 | 103% (inactive)
38 | CC(=O)c1ccccc1O | 101% (inactive) and 103% (inactive) and 108% (inactive)
39 | O=c1oc2ccc(I)cc2c(=O)n1-c1ccc(F)cc1F | -8.85% (active)
40 | COc1cc(-c2nn(-c3ccc(NC(=O)NCCCNC(=O)c4ccccc4)cc3)cc2-c2ccncc2)ccc1Cl | 9.32% (active)

— PubChem BioAssay (NCI)
